Records with an inconclusive call do not appear. A number with no mark means an inactive call. The call rests on the fitted dose curve; in most records, active means well fitted inhibition curve with a large enough effect; inconclusive means small, poorly fitted or top-dose-only effect, or effect the other way; inactive means flat fitted curve, though single readings scatter.
These compounds were tested against ATP-dependent 6-phosphofructokinase (Trypanosoma brucei brucei) (UniProt O15648) (assay: qHTS Assay to Find Inhibitors of T. brucei phosphofructokinase: hit validation (AID 492961;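 further: luminescence reports ADP formed as PFK phosphorylates fructose-6-phosphate with ATP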)). Details: T. brucei PFK, ADP-Glo luminescence; series mostly up to 51.4 µM; activity change, negative = inhibition: at the top concentration.
How it was run: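 Reaction: 0.1 M triethanolamine pH 8.0, 5 mM MgCl2, F6P 0.5 mM, ATP 0.1 mM, PFK 1.25 nM, 45 min RT. Read-out: ADP-Glo luminescence. Analysis: concentration-response fits, classed by r2 and efficacy.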
On the % scale 0 is the no-effect control and ±100 the full control effect.

Chain of ATP-dependent 6-phosphofructokinase (Trypanosoma brucei brucei) (O15648 whole entry, looked up): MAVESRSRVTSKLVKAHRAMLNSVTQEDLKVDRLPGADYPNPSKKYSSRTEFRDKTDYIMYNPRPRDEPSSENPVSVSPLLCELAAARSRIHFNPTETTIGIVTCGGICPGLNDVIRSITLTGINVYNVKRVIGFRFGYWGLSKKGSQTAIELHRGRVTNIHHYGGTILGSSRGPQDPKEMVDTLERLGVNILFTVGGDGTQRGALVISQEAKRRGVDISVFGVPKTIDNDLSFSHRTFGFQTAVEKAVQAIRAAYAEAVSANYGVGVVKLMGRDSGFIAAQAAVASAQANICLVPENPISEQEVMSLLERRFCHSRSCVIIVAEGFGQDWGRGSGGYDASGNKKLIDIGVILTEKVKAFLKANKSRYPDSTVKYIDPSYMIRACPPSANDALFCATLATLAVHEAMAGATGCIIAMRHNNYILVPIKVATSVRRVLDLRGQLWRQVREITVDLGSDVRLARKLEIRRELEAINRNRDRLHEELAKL

Compound	activity change, negative = inhibition
Cc1ncc[nH]1	-3.29%
NCC(O)CC(=O)O (stereo not given)	-0.586%
COC(=O)CC[C@H](N)C(=O)O	-3.73%
CCc1ncnc2cc(OC)c(OC)cc12	6.35%
CC(=O)Nc1c(I)c(C(=O)O)c(I)c(N(C)C(C)=O)c1I	5.61%
[O-][N+](=Nc1ccccc1)c1ccccc1	-3.87%
COC(=O)CCC[N+](C)(C)C	-7.86%
O=C(O)CCCC/C=C(\c1ccccc1)c1cccnc1	11.3%
O=C(O)Cc1cc(I)c(Oc2ccc(O)c(I)c2)c(I)c1	-8.05% [at 24.3 µM]
c1ccc2c(c1)Sc1ccccc1N2CCN1CCCC1	0%
CC(C)(C)c1ccc2c(S(=O)(=O)O)c(C(C)(C)C)ccc2c1	-1.71%
CC1(O)CCC(C(C)(C)O)CC1 (stereo not given)	6.76%
O=C(NNCS(=O)(=O)O)c1ccncc1	0%
COc1cc2c(cc1OC)[C@@H](Cc1cc(OC)c(OC)c(OC)c1)[N+](C)(CCCOC(=O)CC/C=C/CCC(=O)OCCC[N+]1(C)CCc3cc(OC)c(OC)cc3[C@H]1Cc1cc(OC)c(OC)c(OC)c1)CC2 (stereo not given in full)	-0.57%
CCOC(=O)[C@@H](N)CS	15.1%
FC(F)(F)C(F)(F)C(F)(F)C(F)(F)C(F)(F)C(F)(F)F	-7.24%
CC(C)c1ncc([N+](=O)[O-])n1C	-14.1%
NCC[C@H](O)C(=O)N[C@@H]1C[C@H](N)[C@@H](O[C@H]2O[C@H](CN)CC[C@H]2N)[C@H](O)[C@H]1O[C@H]1O[C@H](CO)[C@@H](O)[C@H](N)[C@H]1O	7.52%

Compound	activity change, negative = inhibition
CC[C@H]1OC(=O)[C@H](C)[C@@H](O[C@H]2C[C@@](C)(OC)[C@@H](O)[C@H](C)O2)C(C)[C@@H](O[C@@H]2O[C@H](C)C[C@H](N(C)C)[C@@H]2O)[C@](C)(OC)C[C@@H](C)C(=O)[C@H](C)[C@@H](O)[C@]1(C)O (stereo not given in full)	2.21%
CC(C)CCC[C@@H](C)[C@H]1CC[C@H]2[C@@H]3CC=C4C[C@@H](O)CC[C@]4(C)[C@H]3CC[C@]12C	-5.49%
CNC(=O)C[C@@H](N)C(=O)N[C@@H](C(=O)N[C@@H]1C(=O)N2[C@@H]1SC(C)(C)[C@@H]2C(=O)O)c1ccc(O)cc1	3.96%
O=C(O)CCC/C=C\C[C@@H]1[C@@H](/C=C/[C@@H](O)COc2cccc(Cl)c2)[C@H](O)C[C@@H]1O	-18%
CCCOC(=O)c1ccccc1O	7.82%
OC1OC[C@@H](O)[C@H](O)[C@@H]1O (stereo not given in full)	-1.73%
CC(C)[C@H](N)C(=O)OCC(CO)OCn1cnc2c(=O)[nH]c(N)nc21 (stereo not given in full)	-1.92%
CC(=O)c1ccc2c(c1)N(CCCN1CCN(CCO)CC1)c1ccccc1S2	-6.7%
CC(C)CCC[C@@H](C)[C@H]1CC[C@H]2[C@@H]3CC[C@@H]4C[C@H](O)CC[C@]4(C)[C@H]3CC[C@]12C	14.5%
COc1ccc(C(=O)c2ccc(C)cc2)c(O)c1	-0.436%
O=C1[O][Bi][O]c2ccccc21	-13.6%
O=C1c2ccccc2C(=O)C1c1ccc(F)cc1	-0.422%
CCOc1cc(-c2nccc3cc(OC)c(OC)cc23)cc(OCC)c1OCC	19.6%
CCCCCCCCCC(=O)NO	3.22%
CCN(CC)C(=O)c1cccnc1	5.56%
CCCCC/C=C\C/C=C\C/C=C\CCCCC(=O)O	-10.4%
C[C@]12CC[C@@H]3c4ccc(OC(=O)c5ccccc5)cc4CC[C@H]3[C@@H]1CC[C@@H]2O	-3.9%
